# From ChEMBL document CHEMBL3433997, “St. Jude Leishmania screening dataset” (2016)
# Legend:
# Format in all cases: functional
# [1] = target: Solute carrier family 2, facilitated glucose transporter member 1 (Homo sapiens) (UniProt P11166); assay: ST_JUDE_LEISH: Cytotoxicity at 2uM final concentration against transgenic Leishmania Mexicana promastigotes LmGLUT1 that are glucose transport deficient and complemented with the human glucose transporter GLUT1. Activity is measured by DNA content using SYBR green in vitro
# [2] = target: Hexose transporter 1 (Plasmodium falciparum) (UniProt O97467); assay: ST_JUDE_LEISH: Cytotoxicity at 2uM final concentration against transgenic Leishmania Mexicana promastigotes LmPfHT that are glucose transport deficient and complemented with the Plasmodium falciparum hexose transporter. Activity is measured by DNA content using SYBR green in vitro
# [3] = target: Glucose transporter (Leishmania mexicana) (UniProt O61059); assay: ST_JUDE_LEISH: Cytotoxicity at 2uM final concentration against transgenic Leishmania Mexicana promastigotes LmGT2 that are glucose transport deficient and complemented with the L. Mexicana glucose transporter 2. Activity is measured by DNA content using SYBR green in vitro
# Chain of Solute carrier family 2, facilitated glucose transporter member 1 (Homo sapiens) (P11166 whole entry): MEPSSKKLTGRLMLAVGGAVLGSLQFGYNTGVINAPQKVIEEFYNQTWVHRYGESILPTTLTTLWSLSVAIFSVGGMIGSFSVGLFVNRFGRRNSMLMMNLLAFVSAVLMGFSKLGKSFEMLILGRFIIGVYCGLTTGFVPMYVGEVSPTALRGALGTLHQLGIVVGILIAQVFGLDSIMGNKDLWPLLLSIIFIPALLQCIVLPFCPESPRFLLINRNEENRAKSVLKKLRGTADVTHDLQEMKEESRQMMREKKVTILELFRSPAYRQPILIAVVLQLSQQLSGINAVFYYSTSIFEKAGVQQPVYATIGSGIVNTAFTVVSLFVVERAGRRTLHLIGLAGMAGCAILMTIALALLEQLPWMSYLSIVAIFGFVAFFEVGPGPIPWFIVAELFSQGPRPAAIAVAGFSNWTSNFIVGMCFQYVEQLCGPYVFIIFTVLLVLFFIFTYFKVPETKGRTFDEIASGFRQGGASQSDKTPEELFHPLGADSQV
SMILES,inhibition [1],inhibition [2],inhibition [3]
OC(CNCCc1ccccc1)Cn1c2ccc(Cl)cc2c2cc(Cl)ccc21 (centres undefined),-1.53%,-1.78%,-2.27%
O=C(O)c1ccc2c(c1)N(C(=O)CNCc1ccc(F)cc1)CC(=O)N2CCCc1ccccc1,-4.22%,-1.82%,-2.25%
Oc1cc(Nc2ccnc3ccc(I)cc23)c(F)cc1Cl,0.49%,1.05%,-1.45%
COc1ccc(NCCCNc2ccnc3ccccc23)cc1,5.01%,4.48%,1.73%
CCOc1cc(/C=N/Nc2nc3ccccc3[nH]2)ccc1OCc1ccc([N+](=O)[O-])cc1,5.62%,4.53%,4.41%
CNC(=O)c1cnc(Nc2ccc3[nH]c(=O)[nH]c3c2)nc1Nc1cccc(OC(C)C)c1,-0.17%,-0.76%,-0.26%
COc1cc(Cl)c(C)cc1N(Cc1ccccc1-c1ccccc1)S(=O)(=O)c1ccc(C(F)(F)F)cc1,1.01%,0.29%,0.43%
Cc1nc2ccc3ccc(CNc4ccc(C#N)cc4)cc3c2c(=O)[nH]1,50.2%,39.6%,56%
COc1ccc2nccc([C@@H](O)CN3CCC(NC(=O)/C=C/c4c[nH]c5c(C)cccc45)CC3)c2c1,1.59%,1.23%,-5.23%
Cc1cc(C(=O)NCc2ccc(-c3c(C)noc3C)cc2)n(-c2ccccc2)n1,4.79%,4.63%,3.34%
COc1ccc(CCNC(=O)c2ccccc2O)cc1-c1ccc(C(C)(C)C)cc1,4.03%,2.33%,3.39%
O=C(Nc1cccc(C(F)(F)F)c1)c1ccc(S(=O)(=O)NC2CCN(CC3CCCCC3)C2)cc1 (centres undefined),3.79%,3.31%,4.54%
Fc1cc(Cl)ccc1Nc1ccnc2cc(-c3ccc(CN4CCNCC4)o3)ccc12,1.02%,1.16%,1.34%
Cc1cc(NCCCOc2ccc(Cl)cc2)nc(NCc2ccccc2)n1,18.8%,11.1%,7.19%
O=C(Nc1ccc(Oc2ccccc2)cc1)N[C@H]1CCN(Cc2ccc(OCCCN3CCCCC3)cc2)C1,-2.21%,-1.17%,-3.91%
CCCc1cc(NCC)nc(Nc2ccc(F)cc2)n1,15.6%,6.64%,3.2%
O=C(Nc1cccc(F)c1)N1CCC(CN2CCOC(c3ccccc3)(c3ccccc3)C2)CC1,3.49%,4.01%,5%

SMILES,inhibition [1],inhibition [2],inhibition [3]
O=C(Nc1cc(F)cc(F)c1)N1CCOC(CCN2CCC(c3ccccc3)CC2)(c2ccc(Cl)c(Cl)c2)C1 (centres undefined),4.27%,2.5%,2.87%
CC(O)C1CCCCN1C(=O)c1cccc(-c2cccc(-c3nc4cc(F)ccc4[nH]3)c2)c1 (centres undefined),3.45%,3.21%,1.62%
CC1CCC(C(C)C)C(OC(=O)CSc2nnc3c(n2)[nH]c2ccccc23)C1 (centres undefined),-1.05%,-0.14%,-0.42%
C#CCOc1ccc2ccccc2c1CNCCCCCCNCc1c(OCC#C)ccc2ccccc12,8.53%,2.21%,0.87%
CN1CCN(CCCN(Cc2csc(-c3ccc(CNCc4ccccc4)cc3)n2)C(=O)Nc2ccc3ccccc3c2)CC1,2.94%,4.46%,0.42%
O=C(Nc1ccc(C(=O)OCC(c2ccccc2)c2ccccc2)cc1)N[C@@H](Cc1ccc(O)cc1)C(=O)NC1CCN(Cc2ccc(O)cc2)C1 (some centres undefined),-0.47%,-1.74%,-3.39%
Nc1c2c(nc3ccc(NC(=O)Cc4ccccc4)cc13)CCCC2,4.09%,5.7%,6.71%
Cc1ccc(Nc2nc(C)cc(Nc3cccc(C#N)c3)n2)cc1,42.3%,65.8%,16.3%
Cc1ccc(-c2cc(C(=O)Nc3ccc(S(=O)(=O)N4CCCC(C)C4)cc3)[nH]n2)c(O)c1 (centres undefined),-1.53%,-1.98%,-1.01%
Clc1ccc(Nc2nc(Nc3ccc(Cl)c(Cl)c3)nc(Sc3nc4ccccc4[nH]3)n2)cc1Cl,8.07%,9.05%,7.05%
Cc1cccc2nc(-c3ccc(-c4ccc(CN5CCCCC5)cc4)cc3)[nH]c12,19.2%,18.6%,10.2%
CC(C)NCC(O)Cn1c2ccc(Br)cc2c2cc(Br)ccc21 (centres undefined),0.74%,0.92%,0.36%
CC(Cc1ccc(OCc2ccccc2)cc1)Nc1nc(O)c2ccccc2n1 (centres undefined),2.96%,1.33%,3.22%
CC(Cc1ccc(C(=O)OCCOC(=O)c2ccc(CC(C)NCC(O)c3cccc(C(F)(F)F)c3)cc2)cc1)NCC(O)c1cccc(C(F)(F)F)c1 (centres undefined),1.7%,-0.31%,2.65%
CCN(CCO)Cc1ccc(-c2ccc(NS(=O)(=O)c3cccc4cccnc34)cc2)cc1,89.5%,95.5%,92.4%
CCCC(=O)Nc1ccc(OCCCN(Cc2ccccc2F)c2ccc(C#N)c(C(F)(F)F)c2)cc1,1.79%,0.66%,0.71%
